Assay outcomes (PubChem BioAssay)
Only some compounds are listed: those with a hit (about 1.3% of all), similar ones and a draw of the others.
PLAP act: human PLAP activation; P05187; purified PLAP enzyme, luminescent substrate read-out; active compounds read high; activation fold at 20 µM; hit rate 1.2% among 96,000; AID 696; in the data active = activation fold above about 2
HePTP inh: inhibitors of human HePTP phosphatase | P35236 | recombinant HePTP phosphatase activity, OD absorbance | inhibition, % at 20 µM | hit rate 0.64% among 110,000; in the data active = inhibition above about 50%;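 also: plate controls were vehicle for no effect and reference inhibitor for full effect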
Target sequence (P35236 whole entry, looked up): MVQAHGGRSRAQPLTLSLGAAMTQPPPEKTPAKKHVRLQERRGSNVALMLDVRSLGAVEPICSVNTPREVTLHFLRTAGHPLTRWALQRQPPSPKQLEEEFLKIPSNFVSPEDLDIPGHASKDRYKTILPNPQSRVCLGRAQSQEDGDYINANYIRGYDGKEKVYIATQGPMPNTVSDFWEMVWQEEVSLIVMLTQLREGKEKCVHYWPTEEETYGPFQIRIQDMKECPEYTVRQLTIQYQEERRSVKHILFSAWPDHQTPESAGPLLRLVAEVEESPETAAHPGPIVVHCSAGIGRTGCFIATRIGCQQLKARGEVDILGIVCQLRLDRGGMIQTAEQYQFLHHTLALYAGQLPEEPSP
TNAP act DEA: activators of human TNAP at intermediate phosphate acceptor | activation factor at 20 µM | 64,000 tested, under 10 active | AID 813 | purified TNAP, CDP-star luminescence, 100 mM DEA, 30 min; active compounds read high; scale: 0 levamisole-inhibited, 1 vehicle-only enzyme;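 active = activation factor of at least 2 at 20 µM, relative to controls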
E coli WT exp: E. coli BW25113 growth inhibition, expanded screen | OD600 absorbance | growth inhibition, % at 100 µM | hit rate 0.15% among 98,000;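 active = growth inhibition above about 50% at one test dose, limit read from the data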;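 also: growth measured after 20 h incubation at 37 °C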
The depositor's hits bear a star; nt = no result given; ! = not confirmed by another sample.

SMILES	PLAP act	HePTP inh	TNAP act DEA	E coli WT exp
CN(CCc1ccccn1)C(=O)Nc1ccc(F)cc1	1	4	1	13
O=C(NCCN1CCOCC1)c1cc(-c2ccc(Br)cc2)nc2ccccc12	nt	104*	nt	nt
CCOC(=O)c1sc2ncn(/N=C/c3cccnc3)c(=O)c2c1C	2.1*	nt	nt	-1
CCN(CC)N=Nc1[nH]nc2nc(C)cc(C)c12	1.2	nt	nt	63*
O=C1NC(=O)N(c2cccc(F)c2)C(=O)/C1=C/c1ccc(Sc2ccccc2)o1	nt	21	nt	nt
CCCc1cc(=O)[nH]c(SCC(=O)Nc2cc3c(cc2C(C)=O)OCO3)n1	0.9	10	0.9	-3
CC1(C)CC(=O)c2c(oc3cc(O)c(O)cc23)C1	0.9	nt	nt	4
CCCN(CCC)CCCNC(=O)C1c2cc(OC)c(OC)cc2C(=O)N(C)C1c1cccs1 (configuration not stated)	2*	nt	nt	0
CC(=O)c1cccc(NC(=O)NC(C)c2ccncc2)c1 (configuration not stated)	2.2*	7	0.9	-4
COc1ccc2[nH]c(=O)c(C(c3nnnn3C3CCCC3)N3CCN(Cc4ccc5c(c4)OCO5)CC3)cc2c1 (configuration not stated)	2*	nt	nt	0
CC(C)NCC(O)COCc1ccc(Cl)cc1 (configuration not stated)	0.8	5	1	-1
CCN1CCN(C(=O)c2nn(-c3ccc(C)cc3)c(=O)c3c2c2ccccc2n3C)CC1	1	-12	0.9	-17
Cc1ccccc1Nc1nnc(SCc2cc([N+](=O)[O-])cc3c2OCOC3)s1	2*	nt	nt	-8
O=C(Nc1ccc(Br)cc1C(=O)O)c1cccc(N2C(=O)c3ccccc3C2=O)c1	nt	102*	nt	nt
O=C(CN1CCOCC1)Nc1ncc(Cc2ccccc2Cl)s1	2*	nt	nt	17
Cc1ccc(-c2cc(C(=O)Nc3c(C)n(C)n(-c4ccccc4)c3=O)[nH]n2)c(O)c1	1.4	-8	1.1	-10
Cc1ccc(S(=O)(=O)N2CCC(C(=O)NCCN3CCCCCC3)CC2)cc1	2.1*	0	1	0
Cc1ccc2nc(CSc3nc(C)ccc3C#N)[nH]c2c1	2.2*	nt	nt	-6
Cn1ccnc1C(O)c1ccc(OCc2ccccc2)cc1 (configuration not stated)	1.6	-5	1.1	15
Cc1cc2c3c(c1)C(C)(c1ccccc1)CC(C)(C)N3C(=O)C21C(C#N)=C(N)OC2=C1C(=O)CC(C)(C)C2 (configuration not stated)	2*	nt	nt	-5
O=C1C(C=NCc2ccccn2)=C(O)c2ccccc21	1.6	-2	0.9	-2
O=C(Nc1ccc(N2CCN(C(=O)c3ccco3)CC2)cc1)c1cccs1	0.9	-11	1	-4
O=C(Nc1ccc(N2CCN(C(=O)c3ccco3)CC2)cc1)C(c1ccccc1)c1ccccc1	2.5*	nt	nt	-15
COc1ccc(Nc2ncnc3c2cnn3Cc2ccccc2)cc1OC	1.1	-2	1	7
Cc1ccc2c(c1)C(=Cc1nc3ccccc3c(=O)n1-c1ccccc1[N+](=O)[O-])C(=O)N2	nt	104*	nt	nt
SMILES	PLAP act	HePTP inh	TNAP act DEA	E coli WT exp
COC(=O)c1c(-c2ccccc2Cl)csc1N	nt	-15	nt	nt
O=[N+]([O-])c1cccc(S(=O)(=O)NCc2cccnc2)c1	nt	0	nt	nt
Cc1ccc(O)c(C2=NNC(O)(C(F)(F)F)C2)c1 (configuration not stated)	2.2*	nt	nt	32
O=C(CSc1nnc(-c2ccncc2)n1-c1ccccc1)c1ccc(F)cc1	nt	5	nt	nt
Cc1ccc(OCC(=O)NNC(=O)C2CCN(c3ncccn3)CC2)cc1	2*	nt	nt	6
COC(=O)c1ccc(C(=O)OC)c(NC(=O)CCC(=O)O)c1	0.9	102*!	1	1
COc1ccc(Nc2cc(C)nc3nc(C)nn23)c(OC)c1	nt	4	1	nt
O=C(Nc1ccc(I)cc1Cl)c1ccc([N+](=O)[O-])cc1	nt	88*	nt	nt
O=C(Nc1cccnc1)C1CC(c2ccccc2O)=NO1 (configuration not stated)	2*	nt	nt	21
COc1ccc(-c2nc(SCC(=O)Nc3cc(C)on3)n[nH]2)cc1	2.1*	nt	nt	3
O=C(/C=C/c1ccco1)NCCCNC(=O)/C=C/c1ccco1	nt	46	nt	nt
COc1ccc(-c2[nH]ncc2-c2ccc3c(c2)OCCO3)c(O)c1	2.1*	5	1.4	3
Cc1c(NC(=O)CSc2nc3ccccc3[nH]2)c(=O)n(-c2ccccc2)n1C	2.2*	2	0.9	6
CCOc1ccc(N(CC(=O)NCc2ccc(OC)cc2)S(=O)(=O)c2ccc(Br)cc2)cc1	nt	6	nt	nt
CCOc1ccc(-c2nnc(SCc3nc4ccccc4[nH]3)n2N)cc1	2.4*	nt	nt	-4
CCOc1cc(/C=C2/C(=N)N3N=C(CC)SC3=NC2=O)ccc1OC(=O)c1cccc([N+](=O)[O-])c1	nt	103*	nt	nt
c1ccc(CCNc2ncnc3nc[nH]c23)cc1	2.2*	7	1.1	1
COc1ccccc1Nc1ncnc2nc[nH]c12	2*	nt	nt	0
COc1ccc(CCNC(=O)c2cc(-c3ccc(C)cc3O)n[nH]2)cc1OC	2*	nt	nt	-9
CCCc1cc(-c2[nH]ncc2-c2ccc3c(c2)OCCCO3)c(O)cc1OC	nt	nt	nt	13
O=C1c2ccccc2NC(c2ccc(Cl)cc2Cl)N1Cc1ccccc1 (configuration not stated)	1.1	2	nt	-17
Cc1nn(C)c(C)c1/C=N/NC(=O)C(C)(C)Oc1ccc(Cl)cc1	1.1	nt	nt	1
C=CCNc1ncnc2c1[nH]c1ccc(Cl)cc12	0.9	nt	nt	73*
CCN(CC)CCNC(=O)C12CC3CC(CC(C3)C1)C2	0.8	-14	nt	0
CCc1nnc(NC(=O)c2ccc(S(=O)(=O)N3CCCc4ccccc43)cc2)o1	2.1*	nt	nt	4
SMILES	PLAP act	HePTP inh	TNAP act DEA	E coli WT exp
CCOC(=O)C12CC3CC(CC(C3)C1)C2	nt	5	nt	nt
O=C(/C=C/c1ccco1)Nc1ccc(O)cc1C(=O)O	nt	98*	nt	nt
O=C(N/N=C/c1cccs1)c1cc(-c2ccc3ccccc3c2)n[nH]1	1.4	99*	nt	-21
Nn1c(Cc2cccc3ccccc23)nnc1SCC(=O)NC1CCS(=O)(=O)C1 (configuration not stated)	2*	1	0.9	0
CNC(=O)c1c(N)sc2c1CCCCC2	1.3	6	1	-3
Cc1ccc2oc(-c3cccc(NC(=O)C4CCCO4)c3)nc2c1 (configuration not stated)	1.2	8	0.9	23
COc1cc(C(c2c(C)[nH][nH]c2=O)c2c(C)[nH][nH]c2=O)ccc1OS(=O)(=O)c1ccc(C)cc1	2.9*	nt	nt	-6
COC(=O)c1ccccc1NC(=O)NCc1cccnc1	1	5	0.9	8
O=C1CSC(c2cn(-c3ccccc3)nc2-c2ccccc2)N1Cc1ccc(Cl)cc1 (configuration not stated)	nt	74*	nt	nt
CCN1CCc2c(C#N)c(N3CCCCC3)nc(N3CCOCC3)c2C1	1.3	4	0.9	7
c1ccc(Cn2c(CNc3nc4ccccc4n3CCN3CCOCC3)nc3ccccc32)cc1	2.8*	7	1.3	3
CCCCc1ccc(NC(=O)c2c(C)noc2C)cc1	2*	5	1	-10
O=C(N/N=C/c1ccccn1)C1CC1	1.6	nt	nt	-2
CCC1=NN2C(=N)/C(=C/c3ccc(OC(=O)c4ccc(F)cc4)c(OC)c3)C(=O)N=C2S1	nt	8	nt	nt
O=C(CSc1ncnc2nc[nH]c12)N1CCN(c2ccccc2)CC1	1.4	8	0.9	-14
O=C(/C=C\c1ccccc1)Nc1ccc2nn(-c3ccc(F)cc3)nc2c1	nt	61*	nt	nt
O=C(NC1CC1)c1cc(F)c(F)cc1Cl	1	nt	nt	-2
COc1ccc(C)cc1NC(=S)NNC(=O)c1ccccc1Cl	2.9*	nt	nt	4
Nc1nonc1N/N=C/c1ccc2nsnc2c1	nt	4	nt	nt
